HEK293 tox – cytotoxicity counter-screen for GLP-1 receptor inverse agonists; AID 624418; HEK293 cAMP-luciferase reporter cells, luminescence, 24 h; 410,000 tested, 0.13% active; Potency, µM (doses to about 38.3 µM), actives largely listed as inhibitors;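 note: loss of luciferase light is scored as toxicity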
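Seeding density was 200 cells/uL; after overnight-length (12 h) culture, 23 nL compounds went on for 24 h at 37 °C. Readout used a luciferase detection reagent, luminescence taken after 12 min at room temperature.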
GLP-1R agonist – GLP-1 receptor (human) agonism. P43220. HEK293 GLP-1R CRE-luciferase, luminescence, 4-6 h; cells express a hypersensitive GLP-1R form. Potency, µM (series often up to 45.6 µM), usual class: activators. 380,000 tested, 0.007% active. AID 624172
ClpP mod – qHTS Assay for Activators of ClpP. purified B. subtilis ClpP, FRET peptide cleavage, 20 min. 340,000 tested, 1.9% active. Potency, µM (series often up to 57.5 µM). ATP-dependent Clp protease proteolytic subunit (Bacillus subtilis (strain 168)), P80244; active = well fitted falling curve with a large enough effect; inconclusive = small, poorly fitted or top-dose-only effect; inactive = no such curve, though single readings can be large or run the other way; note: the source files actives as falling curves though it sought activators and does not explain the sign; nearly all actives have a fitted effect of over 65% in size
Target sequence (P80244 whole entry, looked up): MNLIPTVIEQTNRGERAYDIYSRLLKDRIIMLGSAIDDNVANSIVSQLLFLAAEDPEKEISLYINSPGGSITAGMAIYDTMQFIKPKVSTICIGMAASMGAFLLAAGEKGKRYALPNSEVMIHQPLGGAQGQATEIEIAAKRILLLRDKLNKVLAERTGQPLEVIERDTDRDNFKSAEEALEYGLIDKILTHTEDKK
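Purified B. subtilis ClpP, 10 microg/mL final in Tris/HCl pH8 with KCl, BSA, glycerol and Tween-20, cleaved an Abz/nitrotyrosine-quenched decapeptide. Fluorescence (ex 320, em 430) was read at 0 and 20 min at room temperature. Delta was normalized to 5.8 microM ADEP and DMSO/no-enzyme controls.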
D3 antag – antagonists of human D3 dopamine receptor; AID 652054; max response, negative = inhibition, %; P35462; D3R cells, DiscoveRx beta-arrestin luminescence, antagonist mode; active compounds read low; 360,000 tested, 2.5% active; in the data active = max response below about -50%; inconclusive = no clear call, values can overlap the other calls
Target sequence (P35462 whole entry, looked up): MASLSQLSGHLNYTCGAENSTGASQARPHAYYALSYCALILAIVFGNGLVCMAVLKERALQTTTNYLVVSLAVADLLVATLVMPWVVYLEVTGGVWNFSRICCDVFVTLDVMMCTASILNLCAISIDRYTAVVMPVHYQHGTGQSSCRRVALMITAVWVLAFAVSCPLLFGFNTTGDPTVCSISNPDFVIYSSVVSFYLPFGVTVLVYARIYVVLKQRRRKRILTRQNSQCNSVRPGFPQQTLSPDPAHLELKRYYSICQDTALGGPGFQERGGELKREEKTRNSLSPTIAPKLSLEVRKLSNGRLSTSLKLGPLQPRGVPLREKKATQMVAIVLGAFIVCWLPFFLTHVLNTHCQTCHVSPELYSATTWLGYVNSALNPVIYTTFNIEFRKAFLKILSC
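Cells expressing the human receptor were seeded at 1500 cells/well, incubated overnight at 37 degrees C in 5% CO2, then exposed to library compounds with dopamine controls for 90 minutes at 37 degrees C before luminescent detection.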
DRD3 agonist – agonists of human D3 dopamine receptor | P35462 | D3R DiscoveRx beta-arrestin cells, luminescence, 90 min | max activation, % | 410,000 tested, 0.58% active; in the data active = max activation above about 30%
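Agonist mode: compounds and dopamine controls were applied to plated cells for 90 min at 37 degrees C after an overnight attachment at 1500 cells/well. Luminescent read-out followed 30 - 60 minutes at room temperature with DiscoveRx detection reagent.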
GLP1R inv ag – inverse agonists of human GLP-1 receptor; HEK293 GLP-1R CRE-luciferase, luminescence, 24 h; GLP-1R form is constitutively active; 410,000 tested, 1.6% active; P43220; AID 624417; Potency, µM (highest dose often 38.3 µM), actives largely listed as inhibitors; note: nearly all actives have a fitted effect of over 55% in size
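Constitutively active GLP-1R drives a cAMP-responsive luciferase in stably transfected HEK293 cells; test compounds are added after overnight (12 h) attachment and left 24 hr, and signal loss in luminescence marks inhibition.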
Large screens that a line does not name were inactive; ! = repeats disagree. Hits are enriched below; roughly 5.7% of the tested compounds scored in any of these assays. Unless noted, calls come from the whole dose curve; as a rule, active = well fitted curve in the direction sought with a large enough effect; inconclusive = small, poorly fitted or top-dose-only effect, or another doubt; inactive = no such curve, though single readings can be large; an effect the other way counts as inactive or inconclusive.

CCN(Cc1ccccc1)S(=O)(=O)c1ccc(C(=O)N(CCCN(C)C)c2nc3cc4c(cc3s2)OCCO4)cc1	HEK293 tox inconclusive, D3 antag inconclusive, GLP1R inv ag 12.6µM
CCOc1ccccc1N1C(=O)NC(=O)/C(=C/c2ccc3c4c(cccc24)CC3)C1=O	D3 antag -52
COc1ccccc1N1CCN(C(=O)c2sc3nc(C)nc(N4CCN(c5ccccn5)CC4)c3c2C)CC1	HEK293 tox inconclusive, GLP1R inv ag 5.01µM
N=C(N)c1c(O)n(C2CCCCC2)c(=O)n(C2CCCCC2)c1=O	HEK293 tox 11.2µM, GLP1R inv ag 4.47µM
CCc1c(C)c2ccc(OCC(N)=O)cc2oc1=O	ClpP mod 6.3µM
CCc1ccc(CN2CCCC(C(=O)c3sccc3C)C2)o1 (stereo unspecified)	D3 antag -52.3, GLP1R inv ag inconclusive
Nc1ccc(CCN2CCN(c3cccc(C(F)(F)F)c3)CC2)cc1	D3 antag -109, GLP1R inv ag inconclusive
O=C1C=C(N2CCOCC2)c2ccccc2C1=O	HEK293 tox 11.2µM, GLP1R inv ag inconclusive (no result: ClpP mod)
Cc1cccc(-n2c(/C=C/c3c(C)[nH]c4ccccc34)nc3ccccc3c2=O)c1	none (no result: GLP-1R agonist, D3 antag)
C[C@@H]1CCCCO[C@H](CN(C)Cc2ccc(C(F)(F)F)cc2)[C@H](C)CN([C@@H](C)CO)C(=O)c2cc(NC(=O)Cc3ccccc3)ccc2O1	HEK293 tox inconclusive, GLP1R inv ag 2.82µM
Cc1oc(-c2cccs2)nc1CSCC(=O)N1CCC2(CC1)OCCO2	ClpP mod 1.4µM
CC(=O)O[C@H]1CC[C@@]2(C)C(=CC[C@@H]3[C@@H]2CC[C@]2(C)C(=O)CC[C@@H]32)C1	D3 antag inconclusive
F/C(COc1ccc2c(c1)[nH]c1ccccc12)=C1/CN2CCC1CC2	none (no result: HEK293 tox, ClpP mod, D3 antag, GLP1R inv ag)
Cc1c(CCNS(=O)(=O)c2ccccc2)sc2nc(-c3ccc(Cl)cc3)nn12	GLP1R inv ag inconclusive (no result: GLP-1R agonist, D3 antag)
COc1cc(/C=C2\SC(=S)N(Nc3ncc(C(F)(F)F)cc3Cl)C2=O)ccc1O	HEK293 tox inconclusive, D3 antag inconclusive, GLP1R inv ag 10µM
Cc1ccsc1C(=O)C1CCCN(Cc2cnn(C(C)C)c2)C1 (stereo unspecified)	D3 antag -72.9
CC1(C)CC(=O)C2=C(C1)NC(=O)C21C(C(=O)OC(C)(C)C)=C(N)Oc2ccc(Br)cc21 (stereo unspecified)	DRD3 agonist 30.6, GLP1R inv ag inconclusive
COC(=O)[C@]1(C)C[C@H]1[C@H](NP(=O)(c1ccccc1)c1ccccc1)c1ccccc1	none
CC(=O)Nc1ccc(CC(=O)N2CCN(Cc3ccccc3)CC2)cc1	none
CCOC(=O)C1=C(Cc2ccc(Cl)cc2)C(=O)c2ccccc2C1=O	HEK293 tox inconclusive, D3 antag -76.1, GLP1R inv ag inconclusive
Cc1cccc(/C=C(\c2nc3ccccc3[nH]2)S(=O)(=O)c2ccccc2)c1	HEK293 tox 8.91µM, D3 antag -61.5, GLP1R inv ag 5.01µM (no result: ClpP mod)
CCNC1(c2cccs2)CCCCC1=O (stereo unspecified)	none (no result: HEK293 tox, GLP-1R agonist, ClpP mod, D3 antag, GLP1R inv ag)
CNc1ccc(C(=O)CC(O)CCC(C)C2OC(=O)CC(O)CC(=O)CC(O)CC(O)CC(O)CC(O)CC3(O)CC(O)C(C(=O)OC)C(CC(O[C@@H]4O[C@H](C)[C@@H](O)[C@H](N)[C@@H]4O)/C=C/C=C/C=C/C=C/C=C/C=C/C=C/C2C)O3)cc1 (stereo partly specified)	none (no result: HEK293 tox, GLP-1R agonist, ClpP mod, D3 antag, GLP1R inv ag)
O=C(Nc1ccccc1Cl)c1ccccc1Oc1ccc(C(F)(F)F)cc1[N+](=O)[O-]	HEK293 tox inconclusive, GLP1R inv ag 7.08µM
c1ccc(CN2CCc3nc4ccccc4cc3C2)cc1	DRD3 agonist 60.3
CCC[C@@H](CN[C@@H](CNC)C(C)C)NCCCCc1ccccc1	HEK293 tox inconclusive
CN(Cc1ccccc1)C(=O)c1ccc(Nc2nc(C(N)Cc3ccc(C(F)(F)F)cc3)cs2)nc1 (stereo unspecified)	HEK293 tox inconclusive, ClpP mod inconclusive, GLP1R inv ag inconclusive
O=C(COc1ccc2ccccc2c1)N1CCN(C2CCN(Cc3ccccc3)CC2)CC1	HEK293 tox inconclusive, GLP1R inv ag inconclusive
COc1ccc(S(=O)(=O)NCC2CCC(C(=O)N3CCC4(CC3)OCCO4)CC2)cc1 (stereo unspecified)	ClpP mod 10µM
CCc1ccc(/C=C2\SC(=S)N(CCCC(=O)N(CCO)c3ccccc3)C2=O)cc1	HEK293 tox inconclusive, GLP1R inv ag 10µM
CC[C@H]1C2C[C@H]3[C@@H]4N(C)c5ccccc5C45C[C@H](C2[C@H]5O)N3[C@@H]1O (stereo partly specified)	D3 antag -55
CC(C)(C)[C@@H]1COC(=O)[C@@H](Cc2ccc(F)cc2)CC/C=C\C[C@@H](CC(=O)N(CCO)Cc2ccccc2)C(=O)N1	GLP1R inv ag 10µM
CN1C(=O)C(Cl)(Cl)C(=O)c2ccccc21	HEK293 tox inconclusive (no result: ClpP mod)
C[n+]1c(-c2ccccc2)c2cc(N)ccc2c2ccc(N)cc21	HEK293 tox inconclusive, GLP1R inv ag 1.8µM
CC(CCc1ccccc1)NC(=O)COC(=O)c1ccc(S(C)(=O)=O)c([N+](=O)[O-])c1 (stereo unspecified)	HEK293 tox inconclusive, D3 antag -77.7, GLP1R inv ag inconclusive (no result: ClpP mod)
CN(CCC#N)C(=O)COC(=O)c1c2c(nc3ccccc13)/C(=C\c1ccco1)CC2	none (no result: ClpP mod)
COC(=O)c1cc2c(s1)=NC=NP=2(N1CCOCC1)N1CCOCC1	ClpP mod 28.2µM!
CCCCNc1cc(C)nc(NCc2ccccc2)n1	HEK293 tox 11µM, D3 antag -63, GLP1R inv ag inconclusive
CC(=O)O/C(=C1\CC2C3CC=C4CC(OC(C)=O)CCC4(C)C3CCC2(C)C1=O)C(F)(F)F (stereo unspecified)	HEK293 tox inconclusive, D3 antag -70.3
Cc1cnc(C)c(Nc2nc(C(N)Cc3ccc(C(F)(F)F)cc3)cs2)n1 (stereo unspecified)	GLP1R inv ag inconclusive
N#Cc1cc2c(nc1SCC(=O)Nc1ccc(OC(F)(F)F)cc1)C1CCN2CC1	GLP1R inv ag inconclusive (no result: GLP-1R agonist, D3 antag)
CCCc1cc(-c2nc(N)ncc2-c2ccc3c(c2)OCCCO3)c(O)cc1OC	HEK293 tox inconclusive, GLP1R inv ag 10µM
CCCC1(CC(C)C)C(=O)NC(=S)NC1=O	ClpP mod 28.2µM
CCCN(CC#CCOc1ccc(OC)cc1)CCC	D3 antag -51.7, GLP1R inv ag inconclusive
C/C(CC(=O)Nc1ccc(Cl)c(C(F)(F)F)c1)=N\NC(N)=S	HEK293 tox inconclusive, GLP1R inv ag 10µM (no result: ClpP mod)
